Screening data from PubChem.
Shown are actives, neighbours in structure and some others; about 2.9% of the full set was active somewhere.
RAM inhibit: inhibitors of the yeast RAM network; S. cerevisiae dse1pr::URA3 reporter, 5-FOA growth OD615, 2 d; analog-sensitive cbk1-as2 kinase mutant strain; inhibition, % at 50 µM; 190,000 tested, 1.8% active;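 active = inhibition above a set limit, 3 SD over mean compound inhibition, cut at about 8.4% in these data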;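 also: 0% = DMSO-only wells with no growth and 100% = 10 µM 1-NA-PP1 full growth; inhibition rescues growth on 5-FOA so higher OD means more RAM inhibition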
PGE2 EP2 inh: inhibitors of human EP2 prostaglandin E2 receptor; 260,000 tested, 0.52% active; P43116; inhibition, % at 25 µM; C6 glioma cells expressing human EP2, cAMP TR-FRET; cells stimulated with saturating PGE2;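 active = percent inhibition above 40 after rounding to a whole number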;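 also: rat C6 glioma host cells with rolipram phosphodiesterase inhibitor present; the protocol text gives 20 µM as final concentration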
PG9 binder: small molecules binding HIV-1 gp120 antibody PG9 | TR-FRET gp120-PG9 antibody binding | inhibition, % at 6.7 µM | 360,000 tested, 0.43% active; in the data active = inhibition above about 8.5%
EP2 modulator: EP2 receptor (human) modulation; 260,000 tested, 0.83% active; P43116; EP2-expressing cells, cAMP HTRF FRET, PGE2 co-stimulation; induction, % at 25 µM;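 active = compounds whose cAMP rise, as percent of the full-agonist control response, exceeds 60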;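 also: rat C6 glioma line stably carrying human EP2 under a CMV promoter; the protocol text gives 20 µM as final concentration; 100% = response of wells given 1 µM PGE2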
SKN-1 inh: C. elegans SKN-1 inhibition | C. elegans VP596 Pgst-4::GFP/RFP ratio, acrylamide-induced, 24 h | inhibition, % at 21.8 µM | 360,000 tested, 0.49% active | AID 624304;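 active = interference check ratio from 0.5 to 1.5 plus GFP to RFP signal ratio inhibition reaching or exceeding a fixed threshold, cut at about 30% in these data, passing the limit was not always enough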
NR1D1 modulator: modulators of human Rev-erb alpha DNA binding; activity, % at 10 µM; 370,000 tested, 0.79% active; AID 1259318; Rev-erbα–FITC-DNA binding, fluorescence polarization, 90 min; P20393;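 active = activity above about 14%, limit read from the data; passing the limit was not always enough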;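 also: 0% = DMSO wells with 35 nM protein and 100% = DMSO wells with 750 nM protein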
Target sequence (P20393 whole entry, looked up): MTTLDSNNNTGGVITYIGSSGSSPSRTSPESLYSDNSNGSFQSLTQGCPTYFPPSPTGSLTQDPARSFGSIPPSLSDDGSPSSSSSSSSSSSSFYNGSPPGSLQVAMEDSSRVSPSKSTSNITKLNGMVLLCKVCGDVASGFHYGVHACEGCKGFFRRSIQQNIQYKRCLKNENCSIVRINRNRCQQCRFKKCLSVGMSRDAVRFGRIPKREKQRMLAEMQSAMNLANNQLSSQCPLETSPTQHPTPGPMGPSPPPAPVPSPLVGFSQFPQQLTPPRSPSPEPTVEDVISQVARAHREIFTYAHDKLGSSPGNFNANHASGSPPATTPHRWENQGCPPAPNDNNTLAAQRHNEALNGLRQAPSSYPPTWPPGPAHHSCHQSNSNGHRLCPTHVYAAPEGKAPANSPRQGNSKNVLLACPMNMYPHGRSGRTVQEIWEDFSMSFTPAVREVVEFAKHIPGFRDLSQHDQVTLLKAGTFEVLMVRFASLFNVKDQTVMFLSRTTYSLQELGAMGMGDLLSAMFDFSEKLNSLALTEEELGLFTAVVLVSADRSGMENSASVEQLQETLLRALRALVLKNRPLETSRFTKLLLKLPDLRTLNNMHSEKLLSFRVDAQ
Rev-erbA confirm: confirmation of modulators of human Rev-erb alpha DNA binding; shares compounds with NR1D1 modulator; Rev-erb alpha FITC-DNA binding, fluorescence polarization, 90 min; activation, % at 25 µM; 3,000 tested, 61% active;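 active = activation at or above a set limit, or at least 3 SD above the negative control mean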;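 also: 0% = 35 nM protein with DMSO and 100% = 750 nM protein high control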
RORg DNA counter: affects RORgamma DNA binding in a Rev-erb alpha counter-screen | purified RORgamma protein-FITC-DNA binding, fluorescence polarization | 910 tested, 8% active | IC50, µM | shares compounds with NR1D1 modulator | AID 1259320;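 active = Compounds whose fitted half-maximal concentration for disrupting protein-DNA binding is below 10 micromolar; the record names Rev-erb in its text, so the target is in doubt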
* hit, by the source's call; x = no result shown.

SMILES	RAM inhibit	PGE2 EP2 inh	PG9 binder	EP2 modulator	SKN-1 inh	NR1D1 modulator	Rev-erbA confirm	others
COc1ccc(-c2nn(CC(=O)Nc3ccc(Cl)c(Cl)c3)c(=O)c3ccccc23)cc1	5	12	2	x	39*	22*	14
Cc1ccn2c(NC3CCCCC3)c(-c3ccc(SC4CCCCC4)cc3)nc2c1	x	x	4	x	9	33*	15*
OC(c1cc(F)cc(Cl)c1)c1ncc(-c2ccc3ccccc3c2)[nH]1 (stereo not drawn)	x	x	0	x	11	14*	-4
COc1cc(C(=O)OCc2cc3ccccc3[nH]c2=O)cc(OC)c1OC	2	18	-1	3	18	45*	30*
COc1ccc(C(=O)Nc2ccccc2C(=O)NC(C(=O)NCc2ccco2)C(C)C)cc1 (stereo not drawn)	1	10	1	28	-25	15	x
CCC(C)(C)NC(=O)c1ccc2c(c1)N(CC(=O)OC(C)C)C(=O)C(C)(C)O2	x	10	x	6	x	x	x
COc1ccc2nc(SCC(=O)Nc3ccc(S(=O)(=O)N4CCCC4)cc3)c(C#N)cc2c1	3	8	-2	-9	40*	109*	74*	RORg DNA counter=>40
O=C(NC[C@@H]1CCCO1)c1cccc2c1C(=O)c1ccc(N3CCOCC3)cc1S2(=O)=O	x	x	-1	x	18	-2	x
COc1cccc2cc(C(=O)N(Cc3ccc(F)cc3)Cc3ccco3)c(=O)oc12	x	5	x	-30	x	x	x
Cn1c(=O)[nH]c(=O)c2c1nc(CN1CCN(c3ccc(F)cc3)CC1)n2CCCc1ccccc1	5	7	4	36	-9	-9	x
c1ccc(CSc2nnnn2-c2ccccc2)cc1	-1	2	0	23	-6	-6	x
COC(=O)c1ccccc1NC(=O)c1cn(-c2ccc(C)c(C)c2)c(=O)c2ccccc12	4	7	4	25	5	42*	48*	RORg DNA counter=>40
COc1ccc(NC(=O)COc2ccc(S(=O)(=O)N3CCCC3)cc2)cc1	x	3	x	-28	x	x	x
CCOc1cccc2sc(NC(=O)c3ccc(Br)s3)nc12	0	14	0	2	9	30*	33*	RORg DNA counter=>40
N#CCSc1nnc(COc2cccc3ccccc23)n1-c1ccccc1	3	6	1	2	6	2	x
COC(=O)C1=C(C)NC(=O)/C1=C\c1ccc(C(C)C)cc1	x	12	x	-94	x	x	x
CS(=O)(=O)N1CCCc2cc(C(O)CN3CCC(c4ccncc4)CC3)ccc21 (stereo not drawn)	x	8	x	-31	x	x	x
CC(C)(C)C(=O)Nc1ccc(S(=O)(=O)N2CCCCC2)cc1	x	9	x	-35	x	x	x
CCCn1c(SCC(=O)Nc2nccs2)nnc1-c1ccccn1	x	3	x	-7	x	x	x
Cc1cc(=O)n2nc(N3CCCC(C(=O)NCc4ccc(F)cc4)C3)sc2n1 (stereo not drawn)	x	x	-1	x	4	0	x
O=C(CSc1cccc[n+]1[O-])Nc1cc(Cl)ccc1[N+](=O)[O-]	x	x	0	x	3	3	x
CN1CCN(C(=O)c2ccccc2NC(=O)c2sc3ccccc3c2Cl)CC1	x	x	-1	x	-7	1	x
Cc1ccc2nc(-c3ccc(NC(=S)NC(=O)CC(C)C)cc3)sc2c1	4	11	1	9	-18	22*	10
CN(CCc1ccccn1)c1ccccc1	x	x	-1	x	-6	0	x
Cc1cc(C)nc(N2CCC(CNC(=O)Cc3c[nH]c4ccccc34)CC2)n1	x	10	x	-53	x	x	x
SMILES	RAM inhibit	PGE2 EP2 inh	PG9 binder	EP2 modulator	SKN-1 inh	NR1D1 modulator	Rev-erbA confirm	others
COc1ccc(-c2cc3ccc(OCC(C)=O)cc3oc2=O)cc1OC	x	x	-1	x	2	19*	15
CCCNC(=O)c1ccc(N2CCC3(CC2)CC(c2ccccc2)=NO3)c(NC(=O)c2cccc(OC)c2)c1	x	x	0	x	-9	20*	1
COc1ccc(OC)c(N=Cc2c(O)c3ccccc3oc2=O)c1	x	x	-3	x	11	-3	x
COc1ccc(N(Cc2cc3cccc(C)c3[nH]c2=O)S(=O)(=O)c2ccc(Cl)cc2)cc1	x	x	0	x	18	21*	14
CNC(=O)[C@@]1(Cc2ccccc2)C=C[C@@H](C)N1C(=O)OC	x	14	2	x	9	-2	x
COC(=O)c1ccc2nc(Nc3nc4c(F)cc(F)cc4s3)sc2c1	4	6	0	-23	12	38*	33*	RORg DNA counter=>40
CCN(CC)C(=O)c1sc(NC(=O)COc2ccccc2)c(C#N)c1C	x	5	x	-28	x	x	x
COc1ccc(C(=O)N2c3ccccc3C=CC2C#N)cc1 (stereo not drawn)	2	5	-1	14	5	5	x
CC(C)n1c(CN2CCC(O)(c3ccc(F)cc3)CC2)nc2ccccc21	x	8	x	-59	x	x	x
Nc1cccc(N2C(=O)c3cccc4c(N)ccc(c34)C2=O)c1	x	x	-15	x	-22	80*	64*	RORg DNA counter=>40
C=CCn1c(C)c(/C=C/c2cc[n+](C)cc2)c2ccccc21	x	x	-17	x	-5	237*	213*	RORg DNA counter=>40
CCOc1ccc2nc(NCCCNS(=O)(=O)c3ccc(F)cc3)c(C#N)cc2c1	5	7	x	-73	5	4	x
OCCNc1nc(Nc2ccccc2O)nc2ccccc12	x	9	x	-97	x	x	x
CCCc1nc2cc(NC(=O)Cn3cnc4sc(C)cc4c3=O)ccc2n1C	x	9	x	-14	x	x	x
CC(=O)c1cnc2cc(-c3cccc(Br)c3)nn2c1C	0	3	-1	-37	-1	24*	6
CCc1nnc(NC(=O)CSc2nc3cc(OC)ccc3cc2C)s1	6	9	0	16	-7	165*	12
CCOc1ccc2nc(SCC(=O)N3c4ccccc4Sc4ccccc43)c(C#N)cc2c1	5	1	-3	-3	8	142*	61*	RORg DNA counter=>40
C=C(C)Cn1c(Sc2ccc(C)cc2)nc2c1c(=O)[nH]c(=O)n2C	x	8	x	10	x	x	x
COc1ccc(C2(C(=O)N3CCC(Nc4nc(C)c(C)c(=O)[nH]4)CC3)CC2)cc1	x	4	x	-20	x	x	x
CN1CCN(CCCN(C)CC2(c3ccc(Cl)cc3Cl)CC2)CC1	x	10	x	-56	x	x	x
Cc1ccc(S(=O)(=O)N2CCN(C(=O)CNC3CCC(C)CC3)CC2)cc1 (stereo not drawn)	x	9	x	-29	x	x	x
COc1ccccc1-c1ccc2c(c1)C(C)(Cc1cccc(F)c1)C(=O)N2 (stereo not drawn)	x	x	-1	x	12	63*	88*	RORg DNA counter=>40
Cn1c2ccccc2c(=O)c2cc(C#Cc3ccsc3)ccc21	x	x	0	x	1	22*	16
Cc1ccccc1Cn1cc(NC(=O)c2cc(-c3cccs3)on2)cn1	3	9	5	9	3	20*	5
